Measured values reported in ChEMBL document CHEMBL2218924, “A broad activity screen in support of a chemogenomic map for kinase signalling research and drug discovery” (Biochem J, 2013).

What was measured:
[1] = target: Death-associated protein kinase 1 (Homo sapiens) (UniProt P53355); conditions: at 10 µM
[2] = target: Death-associated protein kinase 2 (Homo sapiens) (UniProt Q9UIK4); conditions: at 1 µM
[3] = target: Death-associated protein kinase 2 (Homo sapiens) (UniProt Q9UIK4); conditions: at 10 µM
[4] = target: T1, Serine/threonine-protein kinase DCLK2 (Homo sapiens) (UniProt Q8N568); conditions: at 1 µM
T1 sequence (whole entry): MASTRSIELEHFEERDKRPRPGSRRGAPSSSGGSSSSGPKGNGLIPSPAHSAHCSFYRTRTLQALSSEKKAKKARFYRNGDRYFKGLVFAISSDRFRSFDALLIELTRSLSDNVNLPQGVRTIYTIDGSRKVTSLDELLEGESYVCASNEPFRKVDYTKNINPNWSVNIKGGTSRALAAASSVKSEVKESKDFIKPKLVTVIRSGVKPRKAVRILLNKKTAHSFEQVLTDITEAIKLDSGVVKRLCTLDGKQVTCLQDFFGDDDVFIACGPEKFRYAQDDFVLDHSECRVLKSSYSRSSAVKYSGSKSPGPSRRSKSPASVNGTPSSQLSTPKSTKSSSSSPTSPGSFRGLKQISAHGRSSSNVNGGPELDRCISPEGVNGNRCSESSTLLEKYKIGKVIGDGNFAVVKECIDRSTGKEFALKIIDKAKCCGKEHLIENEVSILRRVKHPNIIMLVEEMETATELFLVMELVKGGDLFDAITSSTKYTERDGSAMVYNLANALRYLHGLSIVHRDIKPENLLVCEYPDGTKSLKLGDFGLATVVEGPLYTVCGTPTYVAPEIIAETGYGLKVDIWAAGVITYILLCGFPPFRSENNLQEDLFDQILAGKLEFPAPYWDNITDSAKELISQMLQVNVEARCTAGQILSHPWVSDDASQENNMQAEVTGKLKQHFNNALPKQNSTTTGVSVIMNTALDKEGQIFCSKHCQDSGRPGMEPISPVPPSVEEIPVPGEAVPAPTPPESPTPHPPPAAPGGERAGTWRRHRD

[5] = target: T1, Serine/threonine-protein kinase DCLK2 (Homo sapiens); conditions: at 10 µM
[6] = target: T2, Discoidin domain-containing receptor 2 (Homo sapiens) (UniProt Q16832); conditions: at 1 µM
T2 sequence (whole entry): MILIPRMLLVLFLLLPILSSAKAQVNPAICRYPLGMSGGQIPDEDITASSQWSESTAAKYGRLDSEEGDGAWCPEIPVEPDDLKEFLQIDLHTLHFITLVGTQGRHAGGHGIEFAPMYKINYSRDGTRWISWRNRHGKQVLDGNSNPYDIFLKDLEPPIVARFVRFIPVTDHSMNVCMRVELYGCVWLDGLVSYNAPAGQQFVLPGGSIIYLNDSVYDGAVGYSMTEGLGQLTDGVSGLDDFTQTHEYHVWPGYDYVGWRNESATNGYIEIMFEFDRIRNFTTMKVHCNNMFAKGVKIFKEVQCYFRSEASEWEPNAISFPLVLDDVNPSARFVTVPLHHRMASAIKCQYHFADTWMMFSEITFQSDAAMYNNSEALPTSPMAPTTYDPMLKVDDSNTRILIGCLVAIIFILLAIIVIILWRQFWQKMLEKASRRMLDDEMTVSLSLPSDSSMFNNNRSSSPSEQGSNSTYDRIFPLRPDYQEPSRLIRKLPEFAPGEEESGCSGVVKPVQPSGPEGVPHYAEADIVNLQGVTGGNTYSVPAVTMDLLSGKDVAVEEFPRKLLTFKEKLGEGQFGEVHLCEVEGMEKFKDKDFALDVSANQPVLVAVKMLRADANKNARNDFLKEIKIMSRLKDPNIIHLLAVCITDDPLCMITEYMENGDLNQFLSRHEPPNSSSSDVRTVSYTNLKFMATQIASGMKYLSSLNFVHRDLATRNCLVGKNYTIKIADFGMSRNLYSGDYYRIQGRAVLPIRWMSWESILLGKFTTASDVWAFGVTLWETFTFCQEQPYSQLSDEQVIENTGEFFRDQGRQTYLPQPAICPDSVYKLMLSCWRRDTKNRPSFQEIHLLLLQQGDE

[7] = target: T2, Discoidin domain-containing receptor 2 (Homo sapiens); conditions: at 10 µM
[8] = target: T3, Myotonin-protein kinase (Homo sapiens) (UniProt Q09013); conditions: at 1 µM
T3 sequence (whole entry): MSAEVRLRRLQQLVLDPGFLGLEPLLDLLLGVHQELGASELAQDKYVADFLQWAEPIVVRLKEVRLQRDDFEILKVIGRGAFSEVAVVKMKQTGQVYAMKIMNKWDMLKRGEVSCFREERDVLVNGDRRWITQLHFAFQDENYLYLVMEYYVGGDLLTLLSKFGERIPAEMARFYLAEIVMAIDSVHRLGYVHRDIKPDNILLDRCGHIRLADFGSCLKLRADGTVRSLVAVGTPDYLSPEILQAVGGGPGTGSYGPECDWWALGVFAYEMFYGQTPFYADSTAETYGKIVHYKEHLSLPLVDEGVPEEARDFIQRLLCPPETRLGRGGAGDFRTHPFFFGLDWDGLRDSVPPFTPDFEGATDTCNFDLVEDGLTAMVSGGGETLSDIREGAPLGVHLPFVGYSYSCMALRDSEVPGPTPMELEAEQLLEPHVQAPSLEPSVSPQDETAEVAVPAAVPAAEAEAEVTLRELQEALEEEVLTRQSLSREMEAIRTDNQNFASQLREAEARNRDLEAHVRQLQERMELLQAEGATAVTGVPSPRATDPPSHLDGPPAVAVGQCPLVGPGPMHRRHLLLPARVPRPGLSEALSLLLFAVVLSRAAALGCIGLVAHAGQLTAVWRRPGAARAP

[9] = target: T3, Myotonin-protein kinase (Homo sapiens); conditions: at 10 µM
[10] = target: T4, Serine/threonine-protein kinase 17A (Homo sapiens) (UniProt Q9UEE5); conditions: at 1 µM
T4 sequence (whole entry): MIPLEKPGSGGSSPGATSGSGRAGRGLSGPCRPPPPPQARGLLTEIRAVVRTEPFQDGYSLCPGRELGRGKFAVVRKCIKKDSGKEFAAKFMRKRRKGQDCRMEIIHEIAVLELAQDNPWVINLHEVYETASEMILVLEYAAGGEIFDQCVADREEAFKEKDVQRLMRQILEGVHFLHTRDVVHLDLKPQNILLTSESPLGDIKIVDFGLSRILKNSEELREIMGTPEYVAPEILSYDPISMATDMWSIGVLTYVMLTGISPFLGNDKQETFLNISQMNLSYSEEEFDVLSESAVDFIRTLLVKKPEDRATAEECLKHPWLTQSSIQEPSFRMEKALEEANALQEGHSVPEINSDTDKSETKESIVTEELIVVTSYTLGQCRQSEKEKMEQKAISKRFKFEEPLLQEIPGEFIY

[11] = target: T4, Serine/threonine-protein kinase 17A (Homo sapiens); conditions: at 10 µM
[12] = target: T5, Dual specificity tyrosine-phosphorylation-regulated kinase 2 (Homo sapiens) (UniProt Q92630); conditions: at 1 µM
T5 sequence (whole entry): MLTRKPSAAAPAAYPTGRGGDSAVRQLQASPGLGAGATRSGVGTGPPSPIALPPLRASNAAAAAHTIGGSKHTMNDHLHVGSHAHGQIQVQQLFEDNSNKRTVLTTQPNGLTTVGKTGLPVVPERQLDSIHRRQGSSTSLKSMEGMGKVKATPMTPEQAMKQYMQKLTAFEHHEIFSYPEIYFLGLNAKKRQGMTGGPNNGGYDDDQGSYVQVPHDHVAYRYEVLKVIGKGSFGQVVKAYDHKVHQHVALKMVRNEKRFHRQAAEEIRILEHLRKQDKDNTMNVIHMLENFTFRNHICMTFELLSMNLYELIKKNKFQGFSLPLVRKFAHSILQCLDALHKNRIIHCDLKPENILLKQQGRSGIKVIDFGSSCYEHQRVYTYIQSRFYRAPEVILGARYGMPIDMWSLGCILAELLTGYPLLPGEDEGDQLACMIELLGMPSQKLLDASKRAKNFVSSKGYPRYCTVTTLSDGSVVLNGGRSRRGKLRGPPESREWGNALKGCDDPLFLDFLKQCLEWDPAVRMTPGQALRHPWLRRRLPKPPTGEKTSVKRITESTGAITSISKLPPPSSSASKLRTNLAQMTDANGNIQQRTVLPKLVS

[13] = target: T5, Dual specificity tyrosine-phosphorylation-regulated kinase 2 (Homo sapiens); conditions: at 10 µM
[14] = target: T6, Ephrin type-A receptor 1 (Homo sapiens) (UniProt P21709); conditions: at 1 µM
T6 sequence (whole entry): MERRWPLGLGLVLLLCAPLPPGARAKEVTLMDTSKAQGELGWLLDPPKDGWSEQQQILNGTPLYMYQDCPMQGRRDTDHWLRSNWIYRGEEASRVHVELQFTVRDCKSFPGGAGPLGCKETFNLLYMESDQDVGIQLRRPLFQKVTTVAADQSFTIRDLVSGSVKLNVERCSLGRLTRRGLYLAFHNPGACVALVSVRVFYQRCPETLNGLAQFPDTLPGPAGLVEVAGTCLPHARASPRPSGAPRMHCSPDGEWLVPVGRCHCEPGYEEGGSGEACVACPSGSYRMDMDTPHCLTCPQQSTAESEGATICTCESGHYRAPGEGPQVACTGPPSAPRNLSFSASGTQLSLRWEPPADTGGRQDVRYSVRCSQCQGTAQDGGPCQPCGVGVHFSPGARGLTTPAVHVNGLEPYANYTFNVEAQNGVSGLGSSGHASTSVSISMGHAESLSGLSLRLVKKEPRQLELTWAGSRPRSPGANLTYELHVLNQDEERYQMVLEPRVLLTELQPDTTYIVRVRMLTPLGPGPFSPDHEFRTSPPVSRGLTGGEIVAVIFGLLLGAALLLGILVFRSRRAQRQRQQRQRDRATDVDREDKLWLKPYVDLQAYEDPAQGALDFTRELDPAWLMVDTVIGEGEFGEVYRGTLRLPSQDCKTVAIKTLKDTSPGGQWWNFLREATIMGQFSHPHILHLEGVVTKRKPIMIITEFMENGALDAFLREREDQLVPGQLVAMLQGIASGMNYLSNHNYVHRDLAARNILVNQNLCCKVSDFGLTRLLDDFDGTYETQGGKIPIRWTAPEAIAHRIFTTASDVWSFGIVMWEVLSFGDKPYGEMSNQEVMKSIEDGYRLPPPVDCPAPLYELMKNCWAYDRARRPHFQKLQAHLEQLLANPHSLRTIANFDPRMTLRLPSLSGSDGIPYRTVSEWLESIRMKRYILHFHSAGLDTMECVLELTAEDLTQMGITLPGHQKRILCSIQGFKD

[15] = target: T6, Ephrin type-A receptor 1 (Homo sapiens); conditions: at 10 µM
[16] = target: Ephrin type-A receptor 2 (Homo sapiens) (UniProt P29317); conditions: at 1 µM
[17] = target: Ephrin type-A receptor 2 (Homo sapiens) (UniProt P29317); conditions: at 10 µM
[18] = target: T7, Ephrin type-A receptor 3 (Homo sapiens) (UniProt P29320); conditions: at 1 µM
T7 sequence (whole entry): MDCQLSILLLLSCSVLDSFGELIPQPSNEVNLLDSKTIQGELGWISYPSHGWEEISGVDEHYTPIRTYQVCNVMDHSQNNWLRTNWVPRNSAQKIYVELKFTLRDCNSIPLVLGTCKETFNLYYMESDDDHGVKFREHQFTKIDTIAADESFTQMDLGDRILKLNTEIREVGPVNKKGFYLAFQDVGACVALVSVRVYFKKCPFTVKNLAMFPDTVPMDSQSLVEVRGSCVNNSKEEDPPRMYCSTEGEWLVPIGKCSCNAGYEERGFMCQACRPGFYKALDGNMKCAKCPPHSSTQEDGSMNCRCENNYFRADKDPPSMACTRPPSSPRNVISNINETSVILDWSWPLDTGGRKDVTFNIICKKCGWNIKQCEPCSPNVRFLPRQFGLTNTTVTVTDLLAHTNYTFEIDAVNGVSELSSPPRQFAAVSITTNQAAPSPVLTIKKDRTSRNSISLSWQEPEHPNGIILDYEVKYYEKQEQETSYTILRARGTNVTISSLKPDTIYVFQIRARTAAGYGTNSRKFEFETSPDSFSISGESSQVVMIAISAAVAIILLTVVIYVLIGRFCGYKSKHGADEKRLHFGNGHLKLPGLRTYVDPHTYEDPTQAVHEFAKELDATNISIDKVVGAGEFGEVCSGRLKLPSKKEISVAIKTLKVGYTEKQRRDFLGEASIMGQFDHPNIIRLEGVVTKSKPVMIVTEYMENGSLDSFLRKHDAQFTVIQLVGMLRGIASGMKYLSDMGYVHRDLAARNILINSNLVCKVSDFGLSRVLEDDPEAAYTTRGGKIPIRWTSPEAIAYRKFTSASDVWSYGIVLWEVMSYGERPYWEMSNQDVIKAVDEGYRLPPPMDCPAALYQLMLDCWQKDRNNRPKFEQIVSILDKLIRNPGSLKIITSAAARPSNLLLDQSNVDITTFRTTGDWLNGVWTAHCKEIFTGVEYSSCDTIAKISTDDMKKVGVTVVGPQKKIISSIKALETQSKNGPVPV

Chain of Death-associated protein kinase 2 (Homo sapiens) (Q9UIK4 whole entry, looked up): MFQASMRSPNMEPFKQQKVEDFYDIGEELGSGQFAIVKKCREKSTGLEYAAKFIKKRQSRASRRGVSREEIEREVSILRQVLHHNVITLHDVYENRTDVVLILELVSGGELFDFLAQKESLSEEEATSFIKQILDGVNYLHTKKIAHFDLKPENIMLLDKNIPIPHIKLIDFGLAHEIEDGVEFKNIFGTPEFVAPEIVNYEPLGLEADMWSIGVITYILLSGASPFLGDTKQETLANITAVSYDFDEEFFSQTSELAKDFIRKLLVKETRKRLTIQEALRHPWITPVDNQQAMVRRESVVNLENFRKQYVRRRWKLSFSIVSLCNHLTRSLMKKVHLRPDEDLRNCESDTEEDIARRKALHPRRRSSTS
Chain of Ephrin type-A receptor 2 (Homo sapiens) (P29317 whole entry): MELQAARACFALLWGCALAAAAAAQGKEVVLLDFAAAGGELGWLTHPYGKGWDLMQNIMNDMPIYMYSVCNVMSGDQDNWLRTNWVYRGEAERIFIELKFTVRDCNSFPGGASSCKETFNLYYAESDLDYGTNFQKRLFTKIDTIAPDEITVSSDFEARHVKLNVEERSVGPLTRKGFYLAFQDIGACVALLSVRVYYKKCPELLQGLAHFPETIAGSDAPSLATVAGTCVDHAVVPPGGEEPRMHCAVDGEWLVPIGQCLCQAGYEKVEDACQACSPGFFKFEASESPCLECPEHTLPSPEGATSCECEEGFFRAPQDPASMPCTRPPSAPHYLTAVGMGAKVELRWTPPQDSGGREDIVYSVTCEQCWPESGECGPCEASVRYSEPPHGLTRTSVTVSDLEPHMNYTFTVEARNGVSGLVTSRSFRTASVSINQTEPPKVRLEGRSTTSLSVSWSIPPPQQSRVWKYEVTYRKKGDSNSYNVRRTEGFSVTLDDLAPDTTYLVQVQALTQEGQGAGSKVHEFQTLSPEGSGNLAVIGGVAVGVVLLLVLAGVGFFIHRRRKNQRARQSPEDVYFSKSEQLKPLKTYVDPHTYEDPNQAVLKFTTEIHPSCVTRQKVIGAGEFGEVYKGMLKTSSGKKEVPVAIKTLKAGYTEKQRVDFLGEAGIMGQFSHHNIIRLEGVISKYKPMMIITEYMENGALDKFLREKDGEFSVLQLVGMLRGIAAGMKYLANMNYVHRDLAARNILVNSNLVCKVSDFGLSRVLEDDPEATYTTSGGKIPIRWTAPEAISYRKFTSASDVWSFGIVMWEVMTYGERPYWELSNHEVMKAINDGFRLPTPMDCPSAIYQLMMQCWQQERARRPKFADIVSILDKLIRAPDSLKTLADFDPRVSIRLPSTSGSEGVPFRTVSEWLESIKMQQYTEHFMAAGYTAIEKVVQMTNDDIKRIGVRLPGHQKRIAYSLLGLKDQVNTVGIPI
Chain of Death-associated protein kinase 1 (Homo sapiens) (P53355 whole entry, looked up): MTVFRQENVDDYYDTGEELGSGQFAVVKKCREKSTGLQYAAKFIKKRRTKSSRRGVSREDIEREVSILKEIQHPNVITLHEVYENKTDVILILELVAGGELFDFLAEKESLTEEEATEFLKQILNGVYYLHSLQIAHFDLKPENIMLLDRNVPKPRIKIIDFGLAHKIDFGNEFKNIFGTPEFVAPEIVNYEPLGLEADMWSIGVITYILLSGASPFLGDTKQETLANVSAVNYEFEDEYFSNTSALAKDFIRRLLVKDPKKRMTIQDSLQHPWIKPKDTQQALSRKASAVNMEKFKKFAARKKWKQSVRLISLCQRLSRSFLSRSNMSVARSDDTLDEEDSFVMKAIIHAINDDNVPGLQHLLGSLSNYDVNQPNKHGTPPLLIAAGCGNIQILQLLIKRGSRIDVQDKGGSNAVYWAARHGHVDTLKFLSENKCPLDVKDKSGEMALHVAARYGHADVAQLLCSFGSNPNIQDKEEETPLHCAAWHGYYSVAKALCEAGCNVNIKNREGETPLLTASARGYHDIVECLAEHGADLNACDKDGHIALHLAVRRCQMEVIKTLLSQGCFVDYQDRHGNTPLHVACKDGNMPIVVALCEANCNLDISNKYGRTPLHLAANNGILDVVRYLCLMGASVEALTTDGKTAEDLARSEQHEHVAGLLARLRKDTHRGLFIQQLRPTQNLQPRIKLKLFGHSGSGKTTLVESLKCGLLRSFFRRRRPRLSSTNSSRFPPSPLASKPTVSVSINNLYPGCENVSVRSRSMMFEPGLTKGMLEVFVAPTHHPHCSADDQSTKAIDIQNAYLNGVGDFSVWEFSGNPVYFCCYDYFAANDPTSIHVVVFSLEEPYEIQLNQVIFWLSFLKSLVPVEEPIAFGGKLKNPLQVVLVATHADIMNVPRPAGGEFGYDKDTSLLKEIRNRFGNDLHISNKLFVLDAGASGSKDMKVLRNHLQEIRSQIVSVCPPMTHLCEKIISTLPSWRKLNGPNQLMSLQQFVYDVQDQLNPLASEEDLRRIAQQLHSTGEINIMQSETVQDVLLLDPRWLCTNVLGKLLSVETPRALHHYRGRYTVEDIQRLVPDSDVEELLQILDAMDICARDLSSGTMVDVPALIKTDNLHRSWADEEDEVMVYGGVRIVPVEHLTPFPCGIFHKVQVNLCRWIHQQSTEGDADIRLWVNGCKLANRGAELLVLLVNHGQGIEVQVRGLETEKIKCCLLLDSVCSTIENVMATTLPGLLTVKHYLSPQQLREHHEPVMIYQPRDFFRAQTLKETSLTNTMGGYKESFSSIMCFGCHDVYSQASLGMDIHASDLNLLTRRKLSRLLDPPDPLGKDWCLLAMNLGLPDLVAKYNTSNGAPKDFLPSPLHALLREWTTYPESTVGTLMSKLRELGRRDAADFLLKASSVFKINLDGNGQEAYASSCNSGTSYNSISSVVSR

SMILES	residual activity [1] [%]	residual activity [2] [%]	residual activity [3] [%]	residual activity [4] [%]	residual activity [5] [%]	residual activity [6] [%]	residual activity [7] [%]	residual activity [8] [%]	residual activity [9] [%]	residual activity [10] [%]	residual activity [11] [%]	residual activity [12] [%]	residual activity [13] [%]	residual activity [14] [%]	residual activity [15] [%]	residual activity [16] [%]	residual activity [17] [%]	residual activity [18] [%]
CN(C)c1ccc(/C=C2\C(=O)Nc3ccccc32)cc1	80	102	88	88	101	104	99	111	130	25	6	98	98	100	102	123	107	99
C[C@@H](N)[C@H]1CC[C@H](C(=O)Nc2ccncc2)CC1	104	88	85	110	87	108	105	95	95	70	67	101	91	101	96	96	98	103
